Data on 47 compounds can be found in PubChem BioAssay AID1456 (Vanderbilt High Throughput Screening Facility, 2008).

Screen size: about 190,000 compounds; about 4,100 (2.2%) were called active. This excerpt belongs to a sample that is enriched for actives. Unmarked numbers belong to inactive results.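 The calls were made as follows: active = thallium flux slope and its plate-corrected score both differing from the plate sample mean at a set confidence after two filtering rounds, in either direction; inactive = the rest.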

Solute carrier family 12 member 5 (Homo sapiens), sequence (Q9H2X9 whole entry, looked up): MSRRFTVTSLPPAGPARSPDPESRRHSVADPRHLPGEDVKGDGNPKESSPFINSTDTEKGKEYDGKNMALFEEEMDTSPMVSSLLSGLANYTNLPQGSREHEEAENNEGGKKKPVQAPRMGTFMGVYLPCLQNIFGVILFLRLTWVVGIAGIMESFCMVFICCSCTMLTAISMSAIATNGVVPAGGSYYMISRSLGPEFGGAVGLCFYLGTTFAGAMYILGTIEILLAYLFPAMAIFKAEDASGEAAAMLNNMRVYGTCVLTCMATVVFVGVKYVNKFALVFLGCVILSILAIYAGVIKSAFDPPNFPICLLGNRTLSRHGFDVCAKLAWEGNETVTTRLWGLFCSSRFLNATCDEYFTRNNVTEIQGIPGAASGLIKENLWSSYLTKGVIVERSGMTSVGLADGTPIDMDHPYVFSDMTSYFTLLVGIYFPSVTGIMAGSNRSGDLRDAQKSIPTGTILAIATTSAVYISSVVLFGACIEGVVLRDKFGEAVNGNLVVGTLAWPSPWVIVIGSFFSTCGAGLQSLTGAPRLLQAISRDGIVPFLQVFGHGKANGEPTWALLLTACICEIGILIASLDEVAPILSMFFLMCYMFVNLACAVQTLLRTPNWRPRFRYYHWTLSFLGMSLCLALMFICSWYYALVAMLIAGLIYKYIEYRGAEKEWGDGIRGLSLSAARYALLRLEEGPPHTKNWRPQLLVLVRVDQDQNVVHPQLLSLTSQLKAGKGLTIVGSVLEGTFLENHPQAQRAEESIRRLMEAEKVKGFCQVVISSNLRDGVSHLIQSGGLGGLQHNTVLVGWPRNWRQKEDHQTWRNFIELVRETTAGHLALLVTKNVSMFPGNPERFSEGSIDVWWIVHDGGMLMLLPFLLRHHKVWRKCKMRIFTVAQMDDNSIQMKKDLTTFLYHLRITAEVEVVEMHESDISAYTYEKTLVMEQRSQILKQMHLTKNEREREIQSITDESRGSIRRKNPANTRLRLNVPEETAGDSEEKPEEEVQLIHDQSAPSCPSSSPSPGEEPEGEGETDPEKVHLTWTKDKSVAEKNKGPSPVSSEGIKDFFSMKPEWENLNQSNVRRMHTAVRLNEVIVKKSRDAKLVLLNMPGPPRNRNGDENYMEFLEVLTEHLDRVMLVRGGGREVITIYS

This assay concerns the target Solute carrier family 12 member 5 (Homo sapiens) (UniProt Q9H2X9). Put plainly: modulation of human KCC2 ion transport – cell-based, HEK293 KCC2, FluoZin-2 fluorescence, MLSMR, primary screen (AID 1456).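 Also: slope of fluorescence scaled to starting intensity during 10 to 20 s after thallium.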 As to conditions: KCC2 cells, thallium flux FluoZin-2 fluorescence; at 10 µM.
Turning to `Cc1cc(C)cc(NS(=O)(=O)c2ccc(F)cc2)c1`, the B-score of Tl+ flux slope (higher = more flux/activation; lower = inhibition) is -0.00878. On to `CCOc1ccc(NC(=S)N2CCCCCC2)cc1`, for which the B-score of Tl+ flux slope (higher = more flux/activation; lower = inhibition) was -0.294. Regarding `C=CCn1c(=S)[nH]c2nc3c(cc2c1=O)COC(C)(C)C3`, the B-score of Tl+ flux slope (higher = more flux/activation; lower = inhibition) was 3.61 (active). In the case of `COc1cccc(NC(=O)c2ccc(S(=O)(=O)N(C)C)cc2)c1` it was 1.09.

`S=c1[nH]nc(CSCc2ccc(Cl)cc2Cl)n1-c1ccccc1`: the B-score of Tl+ flux slope (higher = more flux/activation; lower = inhibition) is 38.3 (active). As for `CCNC(=O)CCc1nc(-c2ccc(C)cc2)no1`, the B-score of Tl+ flux slope (higher = more flux/activation; lower = inhibition) is 0.371.

Take `Oc1ccc2ccccc2c1N=Nc1nccs1`: the B-score of Tl+ flux slope (higher = more flux/activation; lower = inhibition) was 111 (active). With `CCC(C)[C@@H](C(=O)N1CCNCC1)n1cc(CCCCN)nn1` (some centres not stated), the B-score of Tl+ flux slope (higher = more flux/activation; lower = inhibition) was 0.0703.

With `CN(Cc1cccc2ncccc12)C(=O)CC1C(=O)NCCN1Cc1ccc(F)cc1` (configuration not stated), the B-score of Tl+ flux slope (higher = more flux/activation; lower = inhibition) was -0.00882.

Regarding `O=c1c2c3c(sc2n(CCN2CCCC2)c(=O)n1Cc1ccccc1)CCCCC3`, the B-score of Tl+ flux slope (higher = more flux/activation; lower = inhibition) was -0.146. Consider `O=C(Nc1nnc(C2COc3ccccc3O2)o1)c1ccc(F)cc1` (configuration not stated), for which the B-score of Tl+ flux slope (higher = more flux/activation; lower = inhibition) was 15 (active). Regarding `Cc1cc(C)cc(NC(=O)NC2CCN(CC(=O)Nc3cccc(Cl)c3C)CC2)c1`, the B-score of Tl+ flux slope (higher = more flux/activation; lower = inhibition) was 0.963. In the case of `Cc1cc(F)ccc1NC(=O)C(C)n1c2ccccc2c2nc(=O)cc(C)n21` (configuration not stated) it was -0.013. In the case of `Cc1ccc(NNC(=O)C2CCC2)cc1C`, the B-score of Tl+ flux slope (higher = more flux/activation; lower = inhibition) is 0.435. For the compound `COc1ccc(NS(=O)(=O)c2ccc(N3CCOCC3)c(NC(=O)c3ccccc3Br)c2)cc1`, the B-score of Tl+ flux slope (higher = more flux/activation; lower = inhibition) is -1.53. For `O=C1CC(Cc2ccc(Cl)cc2)C(=O)N1c1cc(Cl)ccn1` (configuration not stated), the B-score of Tl+ flux slope (higher = more flux/activation; lower = inhibition) is -1.2. In the case of `CCC(C)NC(=O)C1c2ccccc2Oc2ccccc21` (configuration not stated), the B-score of Tl+ flux slope (higher = more flux/activation; lower = inhibition) was 0.329. For the compound `COc1ccc2c(c1)c1ncn(Cc3ccccn3)c(=O)c1n2C`, the B-score of Tl+ flux slope (higher = more flux/activation; lower = inhibition) is -0.189. With `Cn1cnc([N+](=O)[O-])c1Sc1n[nH]c(N)n1`, the B-score of Tl+ flux slope (higher = more flux/activation; lower = inhibition) was 0.197. As for `Cc1ccc(NCc2n[nH]c(=S)n2-c2ccccc2)cc1Cl`, the B-score of Tl+ flux slope (higher = more flux/activation; lower = inhibition) was 20.1 (active). Take `O=C(Nc1ccccc1)C1CC(=O)n2c(nc3ccccc32)N1` (configuration not stated): the B-score of Tl+ flux slope (higher = more flux/activation; lower = inhibition) is 0.778. Take `FC(F)(F)Oc1ccc(NC(=S)NCc2ccccc2)cc1`: the B-score of Tl+ flux slope (higher = more flux/activation; lower = inhibition) was 0.0182.

As to `O=[N+]([O-])c1ccccc1/C=N/n1c(COc2ccccc2)n[nH]c1=S`, the B-score of Tl+ flux slope (higher = more flux/activation; lower = inhibition) was 24.3 (active).

With `Cc1ccc2nc(SCc3nnc(-c4ccccc4[N+](=O)[O-])o3)c(C#N)cc2c1`, the B-score of Tl+ flux slope (higher = more flux/activation; lower = inhibition) was 0.799. As for `S=C(NCCc1ccccc1)N1CCn2cccc2C1c1ccncc1` (configuration not stated), the B-score of Tl+ flux slope (higher = more flux/activation; lower = inhibition) was -2.41. In the case of `CCCCSc1[nH]c(=O)c(C(=O)OCC)cc1C#N` it was 13 (active). As to `Cc1[nH]n(-c2ccc(Cl)cc2)c(=O)c1/C=N/n1c(C)nc2ccccc2c1=O`, the B-score of Tl+ flux slope (higher = more flux/activation; lower = inhibition) is 1.71. As to `Cc1ccc(-c2n[nH]c(=S)n2/N=C/c2cc3c(cc2[N+](=O)[O-])OCO3)cc1`, the B-score of Tl+ flux slope (higher = more flux/activation; lower = inhibition) was 0.106.

As to `S=C(Nc1cccc(Cl)c1)Nc1ccc2cn[nH]c2c1`, the B-score of Tl+ flux slope (higher = more flux/activation; lower = inhibition) was -0.0612. The result for `CCc1ccc(CCC(=O)Nc2ccc(S(N)(=O)=O)cc2)o1` reads 1.49; that for `CCOc1cccc(C(=O)Nc2nnc(-c3cccs3)s2)c1`, -0.21. Take `Cc1nnc(SC(C(=O)c2ccccc2)c2ccccc2)[nH]c1=O` (configuration not stated): the B-score of Tl+ flux slope (higher = more flux/activation; lower = inhibition) is -0.235.

As to `S=c1[nH]nc(Nc2ccccc2)s1`, the B-score of Tl+ flux slope (higher = more flux/activation; lower = inhibition) was -8.06 (active). Regarding `CN(c1ccccc1)S(=O)(=O)c1ccc(Cl)c(C(=O)OCC(=O)NCc2ccco2)c1`, the B-score of Tl+ flux slope (higher = more flux/activation; lower = inhibition) is -3.28. For `O=C(O)CCSc1nnc(-c2ccccc2)n1-c1ccccc1`, the B-score of Tl+ flux slope (higher = more flux/activation; lower = inhibition) was 0.407. Regarding `Cn1c(C(=O)NCCCN2CCN(c3cccc(Cl)c3)CC2)cc2c(=O)n(C)c3ccccc3c21`, the B-score of Tl+ flux slope (higher = more flux/activation; lower = inhibition) is 0.0429. With `Cc1nc(Cl)c(C#N)c2c1CCCC2`, the B-score of Tl+ flux slope (higher = more flux/activation; lower = inhibition) was -1.49. As for `Cn1c(SCC(=O)N2CCOCC2)nnc1-c1ccc2ncccc2c1`, the B-score of Tl+ flux slope (higher = more flux/activation; lower = inhibition) is -0.0283. The result for `Cc1cc2c(=O)n(C)c(SCC(=O)c3cc4ccccc4o3)nc2s1` reads 0.288; that for `O=C(NCCc1ccccc1)Oc1ccc(Cl)cc1`, -2.47; that for `Fc1ccc(COc2cccc(-c3n[nH]c(=S)o3)c2)cc1`, 69.9 (active). Take `COc1ccc(NC(=O)c2cn(-c3ccccc3)nc2SC)cc1`: the B-score of Tl+ flux slope (higher = more flux/activation; lower = inhibition) is -1.58.

Regarding `C=CCNC(=S)NNC(=O)COc1c(Cl)cc(Cl)cc1Cl`, the B-score of Tl+ flux slope (higher = more flux/activation; lower = inhibition) was 7.57 (active).

Turning to `Cc1nc(=O)c(-c2ccccc2)c(C)n1-c1ccc(Br)cc1`, the B-score of Tl+ flux slope (higher = more flux/activation; lower = inhibition) was -0.435. As to `S=c1[nH]nc(-c2cc(-c3ccsc3)n[nH]2)n1-c1ccccc1`, the B-score of Tl+ flux slope (higher = more flux/activation; lower = inhibition) is -0.815. Take `CCNC(=S)Nc1ccc(OC(F)(F)F)cc1`: the B-score of Tl+ flux slope (higher = more flux/activation; lower = inhibition) is -0.759. Regarding `O=C(Nc1ccccc1)c1cc2ccccc2[nH]1`, the B-score of Tl+ flux slope (higher = more flux/activation; lower = inhibition) is -1.8.
